# Pf apPOL block = Pf-apPOL DNA polymerase inhibition; inhibition, % at 10 µM; Recombinant Pf-apPOL, molecular beacon fluorescence, 1.5 h; 210,000 tested, 0.25% active
# mHTT-CaM PPI inh = disrupts binding of mutant huntingtin to calmodulin. inhibition, % at 15 µM. 190,000 tested, 3.6% active. AID 1671202. AlphaScreen His-mHTT/GST-CaM binding, luminescence;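 note: 0% = both proteins with DMSO and 100% = one protein alone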
# The depositor's hits bear a star; i = inactive; . = no result given. In the library only some 3.5% were active in any assay of this set; here they are far more common. Cut-off read from the data, not from the text of the source: active = inhibition above about 50%; inactive = the rest.
SMILES,Pf apPOL block,mHTT-CaM PPI inh
COc1cc(/C=C2/C(=O)N(c3ccc(Cl)c(C(=O)O)c3)N=C2C)ccc1OCC#N,-2.4,-8.0
CCOc1ccc(NC(=O)c2cc3n(n2)C(C(F)(F)F)CC(c2ccc(OC)cc2)N3)cc1 (stereo unspecified),-4.3,4.0
Cc1ccc(C)c(S(=O)(=O)NCCC2CCN(C(=O)c3ccccc3)CC2)c1,9.6,46.6
CCN1CCN(CC2CCN(S(=O)(=O)c3ccc(C#N)cc3)CC2)CC1,-3.5,-3.9
O=C(Nc1cccc2ncccc12)C(c1ccccc1)n1cccc1 (stereo unspecified),26.0,78.0*
COc1ccc(NC(=O)N2CCc3nc[nH]c3C2)c(OC)c1,73.1*,13.1
Cc1ccc2nc(C(=O)NCCN3CCCCC3)cn2c1,-2.5,-3.9
O=C1C(=Cc2ccccc2)Oc2cc(OS(=O)(=O)c3ccccc3)ccc21,-4.4,18.2
CC(C)C1C(=O)N(Cc2cn(CCC3OCCO3)nn2)CCS(=O)(=O)N1Cc1ccc(-c2ccc(F)cc2)cc1 (stereo unspecified),-6.6,53.3*
O=C(NN=Cc1ccc(F)cc1)C(=Cc1ccco1)NC(=O)c1ccccc1,-2.7,.
COc1ccccc1C(NC(C)=O)c1cc(Cl)c2cccnc2c1O (stereo unspecified),6.6,71.0*
O=C1NN(c2ccc(Br)cc2)C(=O)/C1=C/c1cc([N+](=O)[O-])c(Cl)cc1Cl,-3.2,95.0*
CCN(CC)CCCN(c1ccccc1)C1Cc2ccccc2C1,-8.6,.
CCOc1ccc(-c2csc(Nc3ccccn3)n2)cc1,3.9,13.0
Cc1ccc(C(CNC(=O)C(=O)NCc2ccncc2)N2CCN(C)CC2)cc1 (stereo unspecified),3.4,-7.9
C=CCn1c(N=Cc2ccc(N(C)C)cc2)nc2ccccc21,2.6,71.0*
CC(C)(C)n1nc2c(c1-n1cccc1)CN(C(=O)c1cc(-c3ccco3)[nH]n1)C2,81.5*,99.0*
Cc1ccc(-c2cc(-c3ccccc3Cl)[nH]n2)c(O)c1,-3.3,65.4*
CCN(C)c1ccc(/C=C(\C#N)c2[nH]nc(N)c2C#N)cc1,-3.2,28.8
O=[N+]([O-])c1cccc(C=Nc2cc(Cl)ccc2O)c1,-3.1,59.0*
CCOc1ccc(S(=O)(=O)NCCC(C)C)c2cccnc12,-4.4,-2.0
CC(C)CCNC(=O)CCC(=O)N1CCCn2nc(-c3cccn3C)cc21,-3.1,19.4
Cc1ccc(NC(=O)/C=N/OC(=O)Nc2ccc(Cl)cc2)cc1,-3.0,i
CSC(=CC(=O)c1nccs1)SC,0.5,.
O=C(c1ccccc1)N1CCCCC1CCN1CCCCC1 (stereo unspecified),-8.3,14.8
SMILES,Pf apPOL block,mHTT-CaM PPI inh
CCNS(=O)(=O)c1cc(-c2nn(C)c(=O)c3ccccc23)ccc1C,18.9,1.0
COc1cc(C(=O)N2CCC(n3c(-c4ccoc4)nc4cccnc43)C2)ccc1C (stereo unspecified),-2.2,47.3
O=C(c1ccccc1)N1CCN(Cc2ccccc2Br)CC1,-2.2,7.8
Cc1cc(=O)oc2c1c(-c1ccccc1)nn2-c1ccc(C(=O)O)cc1,-2.9,1.0
O=C(Cn1cc(Cl)cn1)N1CCCC1c1cccc(F)c1 (stereo unspecified),4.0,-1.6
Cc1cc2[nH]c(C(=O)NC3CCCC3)c(CN3CCCC3)c2s1,2.9,-4.7
COc1ccccc1C1=NN(C(=O)CN2CCCC2)C(c2ccc(C)cc2)C1 (stereo unspecified),-5.3,43.2
CCOc1cc(/C=C(\C#N)c2nc3ccccc3[nH]2)cc(I)c1O,-0.2,88.0*
CCOc1ccc(/C=C2\C(=O)NN(c3cccc(Br)c3)C2=O)cc1OCC,-2.2,5.0
Nc1c(S(=O)(=O)O)cc(Nc2ccc(Nc3nc(Cl)nc(Nc4ccc(S(=O)(=O)O)cc4)n3)c(S(=O)(=O)O)c2)c2c1C(=O)c1ccccc1C2=O,42.6,.
Cc1noc(C)c1C(=O)ON=C(N)Cn1ccc(C(F)(F)F)n1,-11.7,.
Cc1ccc(C2=NN(C(=O)CN3CCOCC3)C(c3ccc(Cl)cc3)C2)cc1C (stereo unspecified),1.2,14.6
CC1(C(=O)NCc2ccccc2)CCCN(S(=O)(=O)c2ccc(F)c(Cl)c2)C1 (stereo unspecified),-0.3,65.6*
CN(c1cc2c(c3c1ccn3C)C1CCC2O1)C1CCCCC1 (stereo unspecified),-0.7,58.9*
CC1(C(=O)Nc2ccccc2F)Oc2cccnc2NC1=O (stereo unspecified),0.6,-10.0
Cc1ccc2nc(NC(=O)c3cnccn3)sc2c1,2.0,4.0
O=C(c1cccc(Br)c1)N1N=C(C(F)(F)F)CC1(O)c1ccc(Cl)cc1 (stereo unspecified),-2.2,18.0
CC1=C(C(=O)Nc2ccccn2)C(c2cccs2)C2=C(CCCC2=O)N1 (stereo unspecified),2.0,1.0
O=c1cc(CO)oc(C(Nc2ccccn2)c2ccc(F)cc2)c1O (stereo unspecified),-1.8,33.0
Cc1ccc(OCC(=O)Nc2ccc(S(=O)(=O)N3CCCC3)cc2)c(Br)c1,-14.5,3.5
Cc1ccc(CNC(=O)CSc2nnc(C)n2-n2cccc2)cc1,5.2,-4.1
CC(C)C1C(=O)N(Cc2cn(Cc3ccco3)nn2)CCS(=O)(=O)N1Cc1ccc(-c2ccc(Cl)cc2)cc1 (stereo unspecified),-13.9,49.7
Cc1ccc(S(=O)(=O)Nc2nc3ccc(C(=O)N4CCCCC4)cc3s2)cc1,-1.4,16.0
COc1ccccc1NC(=O)c1cc2c(n1C)CCN(Cc1ccc(F)cc1)C2,-1.7,63.3*
OC(CNCCc1ccccc1)CN1c2ccccc2Sc2ccccc21 (stereo unspecified),-0.7,100.3*
SMILES,Pf apPOL block,mHTT-CaM PPI inh
CCCC(=O)NC(c1ccc(C(C)C)cc1)c1cc([N+](=O)[O-])c2cccnc2c1O (stereo unspecified),-1.9,51.4*
COc1cccc(NC2=C(NCCO)C(=O)c3ccccc3C2=O)c1,-5.0,49.0
O=C1Nc2ccc(Br)cc2/C1=C\c1c(Cl)cccc1Cl,2.8,100.0*
Cc1ccc(C=Cc2nc(-c3ccc4c(c3)oc(=O)n4C)no2)cc1,0.5,-10.3
Cc1nc2cc(N=Cc3ccc(Br)cc3)ccc2n1C,52.9*,5.0
CCN(CCNC(=O)CN1N=C(c2ccc(Cl)cc2)CCC1=O)c1ccccc1,-10.0,65.0*
N#CSC(CS(=O)(=O)c1ccccc1)c1ccccc1 (stereo unspecified),-7.3,-10.4
O=C(Nc1ccccc1)c1cccc2c3c([nH]c12)CCCC3,-1.4,76.2*
COc1cc(N)c(Cl)cc1NC(=O)c1ccccc1,3.2,12.8
C/C=C/COc1nc2c(c(=O)n(C)c(=O)n2C)n1C,1.1,-7.0
COc1ccc(-c2c(C)oc3cc(O)ccc3c2=O)cc1OC,-4.7,3.4
COc1cccc(C(=O)NC(c2ccccc2)c2cc(Cl)c3cccnc3c2O)c1 (stereo unspecified),2.0,54.0*
COc1cccc(C(=O)NC(c2ccc(OC)c(OC)c2)c2cc(Cl)c3cccnc3c2O)c1 (stereo unspecified),-5.5,52.0*
O=C(O)CCC(=O)N1N=C(c2ccc([N+](=O)[O-])cc2)CC1c1ccc(Br)cc1 (stereo unspecified),0.1,21.0

# Screening data: PubChem BioAssay, University of Kansas High Throughput Screening Laboratory
